# Hits are enriched below; roughly 13% of the tested compounds scored in any of these assays.
# WT yeast gro inh = growth inhibition of WT strain, primary screen, mitochondrial fusion inhibitor project, WT and mutant strains, chemical genetic. AID 1362, 2008. mitochondrial fusion phenotypic screen. inhibition, % at 10 µM. 2.1% of 190,000 active; in the data active = inhibition above about 58%; tested in S. cerevisiae
# CHOP inhibitor = inhibitors of CHOP promoter induction, primary screen, cell-based, unfolded protein response, luciferase reporter | CHO-K1 CHOP-promoter luciferase, tunicamycin-induced, 15-18 h | inhibition, % at 10 µM | 3.8% of 220,000 active;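 active = compounds that reduced the stress-induced luciferase reporter signal by more than about 70% of percent inhibition, limit read from the data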
# Lmaj promast = Leishmania major promastigote growth inhibition, primary screen. Leishmania major promastigotes, resazurin fluorescence viability. inhibition, % at 10 µM. 9% of 200,000 active. AID 1063, 2008; in the data active = inhibition above about 50%;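 note: promastigotes grown with compound for 44 hours at 28 °C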
# RAM inhibit = inhibitors of the yeast RAM network, primary screen, dse1pr::URA3 reporter, 5-FOA selection; S. cerevisiae dse1pr::URA3 reporter, 5-FOA growth OD615, 2 d; analog-sensitive cbk1-as2 kinase mutant strain; inhibition, % at 50 µM; AID 868, 2007; 1.8% of 190,000 active;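 active = inhibition above a set limit, 3 SD over mean compound inhibition, cut at about 8.4% in these data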;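 note: inhibition rescues growth on 5-FOA so higher OD means more RAM inhibition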
# Numbers stand for hits; 0 = inactive; - = no result shown.
SMILES,WT yeast gro inh,CHOP inhibitor,Lmaj promast,RAM inhibit
Cc1cc(C)n(-c2cccc(CN3CCC(CO)(Cc4ccccc4)CC3)c2)n1,0,0,0,0
CSc1ccccc1C(=O)Nc1ccccc1C(=O)NC(C)C,0,0,0,0
CCCCOC(=O)c1ccc(NC(=O)c2nn(C)cc2Br)cc1,60,0,0,0
O=C(OCC(=O)N1N=C(c2ccc(Cl)cc2)CC1c1ccco1)c1ccco1 (stereo unspecified),0,0,0,0
CCCCCCCn1c(=N)n(CC(=O)c2ccco2)c2ccccc21,0,0,100,0
COc1ccc(NC(=O)c2c(NC(=O)CCC(=O)O)sc(-c3ccccc3)c2C)cc1,0,0,0,0
Cc1ccc(C(=O)NC(=S)Nc2ccc(Oc3ccc(Cl)cc3)cc2)cc1,0,0,0,0
C=C(C)C1CC=C(C)/C(=N/NC(=O)c2cccs2)C1 (stereo unspecified),0,0,0,0
Cc1cccc(-c2noc(CN(C(=O)c3ccc(Br)o3)C(C)C)n2)c1,0,88,0,0
CCN1CCN(c2cc3c(nn2)Oc2ccccc2N3C)CC1,0,0,0,0
CCc1cc2ccc(C)cc2nc1SCC(=O)Nc1cc(C)on1,0,0,0,0
Cc1cc(C)c2c(N)c3ccccc3nc2n1,0,0,101,0
CC(=O)c1cccc(S(=O)(=O)N2CCCC(c3nc(-c4ccc(C)o4)no3)C2)c1 (stereo unspecified),0,0,0,9.3
CCN1C(=O)c2cccc3c(NC(=O)c4ccccc4)ccc1c23,0,0,91,0
O=C(N/N=C/c1cccnc1)c1ccc(NC(=O)C(c2ccccc2)c2ccccc2)cc1,0,78,0,0
COc1ccc(-c2ncncc2-c2ccc(Cl)cc2)c(O)c1,-,0,-,-
CC(=O)Cc1nsc(NC(=O)c2ccc(-c3cccc(Cl)c3)o2)n1,0,0,0,0
Cc1ccc(NC(=O)c2cc(-c3cccc(O)c3)on2)cc1C,0,86,0,0
COc1ccc(OC)c(C(c2nnnn2C2CCCC2)N2CCN(c3ccc(F)cc3)CC2)c1 (stereo unspecified),0,0,92,0
C=C(C)C1CC=C(C)/C(=N/Nc2ccccc2[N+](=O)[O-])C1 (stereo unspecified),0,0,0,0
CC(=O)c1cccc(CN2CCN(CC=C(C)C)C(CCO)C2)c1 (stereo unspecified),-,0,-,-
O=C(c1ccco1)N(Cc1ccccc1)Cc1ccccn1,0,0,0,0
COc1ccc(Cl)cc1C(=O)C1CCCN(Cc2cnc(N3CCOCC3)s2)C1 (stereo unspecified),0,0,0,0
CC(=O)c1ccc(-n2c(SCC(=O)c3c[nH]c4ccccc34)nc3ccccc3c2=O)cc1,0,0,0,0
O=C(Nc1ccc(S(=O)(=O)N2CCCCC2)cc1)c1ccncc1,0,0,0,0
SMILES,WT yeast gro inh,CHOP inhibitor,Lmaj promast,RAM inhibit
O=C1Nc2ccc(Br)cc2C1=Nc1cccnc1,-,0,-,-
O=C(CN1CCN(C2CCCCC2)CC1)Nc1ccc(Br)cc1,0,0,88.2,0
CCOC(=O)c1nn(-c2ccccc2C)c2nc(-c3ccc(Cl)cc3)c(C#N)c(=O)n12,0,0,0,0
COc1ccc(C(=O)NNC(=O)CCn2nnc(-c3ccc(Cl)cc3)n2)cc1OC,0,0,0,0
Cc1cccc(C)c1OC(=O)CSc1nnc(-c2ccccc2O)o1,0,92,0,0
Fc1ccc(-c2csc3[n+]2CCS3)cc1,70,0,0,0
CSc1cccc(CN2CCN(Cc3ccc(F)c(F)c3)C(CCO)C2)c1 (stereo unspecified),0,0,79,0
CSC1=C(C#N)C(c2sccc2C)CC(=O)N1 (stereo unspecified),0,0,0,0
Cc1ccc2c(c1)c(C)c(C)n2CC(O)Cn1nc(C)cc1C (stereo unspecified),0,0,0,0
CCN(CCn1cccn1)Cc1ccccc1OCC(O)CN1CCc2ccccc2C1 (stereo unspecified),0,0,0,0
O=C(O)C1C2C=CC(C2)C1C(=O)N1CCN(C/C=C/c2ccccc2)CC1 (stereo unspecified),0,0,87.9,0
COc1ccc(/C=C/C(=O)NC(=S)NCc2ccccc2)cc1OC,-,0,-,-
O=C(Nc1ccccc1F)NC1CCN(Cc2nnnn2Cc2ccc(F)cc2)CC1,0,0,0,0
O=C(O)CCC(NC(=O)c1ccccc1C(=O)O)C(=O)O (stereo unspecified),-,0,-,-
FC(F)(F)c1cccc(NC(=S)N2CCN(c3ccccc3)CC2)c1,0,80,0,0
O/N=C1/C2C3C(Br)C4C5CC(C1C53)C24 (stereo unspecified),0,0,0,0
CN1N=C2c3ccccc3CCCC2C1c1ccc(F)cc1 (stereo unspecified),-,0,-,-
Cc1cc(Oc2ccc(=O)n(C)n2)nc(SCc2ccccc2)n1,0,0,0,0
CCOC(=O)N1C(=O)C2(CCCCC2)N(c2ccccc2Cl)C1=S,77,0,0,0
CCOc1cc(C=O)c(Br)cc1OC1CCCC1,0,0,83,0
CC1CN(C(=O)N[C@@H](Cc2ccccc2)C(=O)O)CC(C)O1 (stereo partly specified),0,0,80,0
CCC(=O)Nc1nc2ccccc2n1Cc1ccc(Cl)cc1,0,0,99,0
CCN(CC)S(=O)(=O)c1ccc2oc(SCc3ccc(F)cc3)nc2c1,0,0,0,10.0
O=C(O)Cc1ccc(-n2cccc2)cc1,0,0,0,0
CCOc1c2ccc(C(=O)NCC34CC5CC(CC(C5)C3)C4)cc2nn1CC,0,0,85.5,0
SMILES,WT yeast gro inh,CHOP inhibitor,Lmaj promast,RAM inhibit
O=C(Cc1ccc(Cl)cc1)NC(=S)Nc1ccccc1N1CCOCC1,62,0,0,0
Cc1ccc(N=N/C(=C\O)C(=O)c2ccc(Cl)cc2)cc1,97.3,95.2,91.1,0
C/C(=N\NC(N)=O)c1ccc(-n2ccnc2)cc1,0,0,0,0
CN1CCN(C(c2cccc(Cl)c2)c2ccccc2Cl)CC1 (stereo unspecified),0,0,97.6,0
CCc1nnc(NC(=O)c2ccc(S(=O)(=O)N(CC(C)C)CC(C)C)cc2)o1,72,-,96,0
C=CCn1cn[nH]c1=S,0,0,0,0
CCN1C(=O)C(C)S/C1=N\S(=O)(=O)c1ccc(F)cc1 (stereo unspecified),0,0,0,0
CCc1c(C)nc(SCC(=O)N2CCCCC2CC)[nH]c1=O (stereo unspecified),-,0,-,-
Cn1c(=O)c(=O)n(C)c2cc(S(=O)(=O)N3CCc4ccccc43)ccc21,0,0,52,0
O=C(N/N=C/c1cccc(Br)c1)c1ccc(Br)cc1,0,0,0,0
COc1cccc(C(=O)C2CCCN(Cc3ccc(OC)c(Cn4cncn4)c3)C2)c1 (stereo unspecified),-,0,-,-
N#C/C(=C/c1ccc(-c2ccc(S(N)(=O)=O)cc2)o1)c1nc2ccccc2s1,0,89,0,0

# Source: PubChem BioAssay
